Here are results for 32 compounds from PubChem BioAssay (EPA / NIEHS).

Results filed as inconclusive are left out. The source made the active and inactive calls. How the source made its calls: active means hit-call score of the fitted dose curve at least 0.9, where 1 is the maximum; inconclusive means response in the unintended direction; inactive means score below 0.9.

Sequence of AR (gene 367) (P10275 whole entry, looked up): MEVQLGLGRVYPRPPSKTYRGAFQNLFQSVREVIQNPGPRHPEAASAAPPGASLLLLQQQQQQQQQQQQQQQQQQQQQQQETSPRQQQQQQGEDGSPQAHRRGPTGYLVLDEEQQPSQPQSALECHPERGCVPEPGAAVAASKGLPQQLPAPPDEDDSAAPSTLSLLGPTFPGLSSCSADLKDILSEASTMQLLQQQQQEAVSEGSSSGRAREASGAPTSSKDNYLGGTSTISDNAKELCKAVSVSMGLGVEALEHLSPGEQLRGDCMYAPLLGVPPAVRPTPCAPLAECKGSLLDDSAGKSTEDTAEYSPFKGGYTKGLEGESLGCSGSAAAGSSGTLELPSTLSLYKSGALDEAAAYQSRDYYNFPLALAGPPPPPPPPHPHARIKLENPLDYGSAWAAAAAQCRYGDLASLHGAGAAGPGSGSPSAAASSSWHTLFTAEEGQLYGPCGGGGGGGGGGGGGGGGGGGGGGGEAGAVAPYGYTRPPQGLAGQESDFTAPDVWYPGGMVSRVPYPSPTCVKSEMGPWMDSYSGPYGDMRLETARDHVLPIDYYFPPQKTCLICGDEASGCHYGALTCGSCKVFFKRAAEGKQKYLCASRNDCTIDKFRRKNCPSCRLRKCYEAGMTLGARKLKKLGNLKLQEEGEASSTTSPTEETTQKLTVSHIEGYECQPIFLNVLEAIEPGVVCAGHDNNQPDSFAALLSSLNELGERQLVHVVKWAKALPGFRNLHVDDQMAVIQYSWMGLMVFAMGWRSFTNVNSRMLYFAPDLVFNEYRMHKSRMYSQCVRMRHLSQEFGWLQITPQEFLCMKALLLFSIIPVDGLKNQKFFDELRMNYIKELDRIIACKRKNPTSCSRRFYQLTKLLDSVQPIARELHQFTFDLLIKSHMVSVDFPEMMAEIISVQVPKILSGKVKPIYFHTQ

System in one assay: not listed separately
Nature of the assay: ACEA_ER_AUC_viability: ACEA Biosciences xCELLigence Real-Time Cell Analysis on Estrogen Receptor Agonism for Viability (AID 2283782).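 Further: continuous compound exposure with impedance area under curve over 80 h; hit means loss of impedance signal meaning reduced cell growth or viability.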 The method, boiled down: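 T-47D human breast cells in phenol red-free RPMI1640 with 10% charcoal-stripped FBS were dosed with an 8-point 1:4 dilution series from 100 uM top final concentration, in duplicate. Impedance-based growth was followed for 80 h; AUC analysed versus DMSO.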
In general, AC50 refers to the concentration at which the activity in the assay is half-maximal. With `FC(F)C(F)(F)OCC(Cn1cncn1)c1ccc(Cl)cc1Cl` (centres undefined), the AC50 is 75.7 µM (active).

For `CCOP(=O)(OCC)Oc1cc(C)nc(C(C)C)n1`, the compound was classed as inactive.

In the case of `COc1cccc(C(=O)NN(C(=O)c2cc(C)cc(C)c2)C(C)(C)C)c1C`, the compound was called inactive.

As to `CON=C(C(=O)OC)c1ccccc1CON=C(C)c1cccc(C(F)(F)F)c1`, the AC50 is 90.5 µM (active).

As for `CCC(CC)Nc1c([N+](=O)[O-])cc(C)c(C)c1[N+](=O)[O-]`, the AC50 was 76.8 µM (active).

For the compound `O=C(O)c1cc(Oc2ccc(C(F)(F)F)cc2Cl)ccc1[N+](=O)[O-]`, the compound was called inactive.

In the case of `CN(C)C(=O)Nc1cccc(C(F)(F)F)c1`, the compound was classed as inactive.

For the compound `COP(=O)(OC)OC(Br)C(Cl)(Cl)Br` (centres undefined), the AC50 is 30.7 µM (active).

With `CCCCSP(=O)(SCCCC)SCCCC`, the AC50 was 71.4 µM (active).

`CN(C)NC(=O)CCC(=O)O`: the compound was called inactive.

On to `CCc1cccc(CC)c1N(COC)C(=O)CCl`, for which the compound was classed as inactive.

For the compound `CC(C1CC1)C(O)(Cn1cncn1)c1ccc(Cl)cc1` (centres undefined), the result was inactive.

Take `CSc1nc(NC(C)C)nc(NC(C)C)n1`: the compound was classed as inactive.

On to `COc1ccc(C(=CC(=O)N2CCOCC2)c2ccc(Cl)cc2)cc1OC`, for which the compound was classed as inactive.

As for `CC(COc1ccc(Oc2ccccc2)cc1)Oc1ccccn1` (centres undefined), the compound was called inactive.

As to `CSc1nnc(C(C)(C)C)c(=O)n1N`, the call was inactive.

With `CNC(=O)ON=C(C)SC`, the compound was classed as inactive.

As for `CCOC(=O)COc1cc(-c2nn(C)c(OC(F)F)c2Cl)c(F)cc1Cl`, the compound was called inactive.

`CNC(=O)ON=C(SC)C(=O)N(C)C`: the half-maximal activity concentration (AC50) was 65.5 µM (active).

With `CCCCOC(=O)c1ccccc1C(=O)O`, the outcome was inactive.

Take `Nc1nc(N)nc(NC2CC2)n1`: the result was inactive.

Regarding `CC(C)N(C(=O)SCC(Cl)=C(Cl)Cl)C(C)C`, the AC50 is 77.3 µM (active).

Consider `CNC(=O)Oc1cccc2c1OC(C)(C)O2`, for which the call was inactive.

Consider `CCCCOC(=O)[C@@H](C)Oc1ccc(Oc2ccc(C#N)cc2F)cc1`, for which the compound was classed as inactive.

The target of a further assay is AR (gene 367) (UniProt P10275). Nature of the assay: ACEA_AR_agonist_80hr: ACEA Biosciences xCELLigence Real-Time Cell Analysis on Androgen Receptor Agonism for Proliferation (AID 2283783).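 Further: hits increase impedance growth signal above DMSO baseline.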 In a few lines:
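22Rv1 human prostate cancer cells were seeded after preconditioning in assay medium and monitored overnight, then dosed in an eight-point 1:4 dilution series from 100 uM (≤0.5% DMSO). Impedance-based growth was read at 80 h, gain-of-signal versus DMSO.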
`CC(C)=CC1C(C(=O)OCN2C(=O)C3=C(CCCC3)C2=O)C1(C)C` (centres undefined): the result was inactive.

`Cc1nn(-c2cc(NS(C)(=O)=O)c(Cl)cc2Cl)c(=O)n1C(F)F`: the result was inactive.

For `COP(=O)(OC)OC(Br)C(Cl)(Cl)Br` (centres undefined), the compound was classed as inactive.

Consider `CNC(=O)ON=C(SC)C(=O)N(C)C`, for which the result was inactive.

With `CCCOc1nn(C(=O)NS(=O)(=O)c2ccccc2C(=O)OC)c(=O)n1C`, the outcome was inactive.

System in the next assay: not listed separately
The experiment in a line: STM_H9_NormalizedViability: Cytotoxicity Assessment at 120 hours in the Stemina devTOX quickPredict H9 human embryonic stem cell (hESC)-based Assay (AID 2283784). The method, boiled down:
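Chemicals are tested blinded on H9 human embryonic stem cells in the pluripotent state, with medium exchanged daily. After background correction, fluorescence from CellTiter-Fluor is scaled against 0.1% DMSO wells, and decreases are scored.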
In the case of `FC(F)C(F)(F)OCC(Cn1cncn1)c1ccc(Cl)cc1Cl` (centres undefined), the result was inactive.

Regarding `CON=C(C(=O)OC)c1ccccc1CON=C(C)c1cccc(C(F)(F)F)c1`, the outcome was inactive.

`C[N+]1(C)CCCCC1`: the outcome was inactive.

Take `Cc1nn(-c2cc(NS(C)(=O)=O)c(Cl)cc2Cl)c(=O)n1C(F)F`: the result was inactive.

With `CN(C)C(=O)Nc1cccc(C(F)(F)F)c1`, the result was inactive.

As for `CC(C)[C@H](C(=O)O[C@H](C#N)c1cccc(Oc2ccccc2)c1)c1ccc(Cl)cc1`, the outcome was inactive.

On to `Cc1ccn2nc(S(=O)(=O)Nc3c(F)cccc3F)nc2n1`, for which the outcome was inactive.

On to `CC(C1CC1)C(O)(Cn1cncn1)c1ccc(Cl)cc1` (centres undefined), for which the result was inactive.

Regarding `CCOP(=S)(OCC)SCCSCC`, the outcome was inactive.

For `CSc1nc(NC(C)C)nc(NC(C)C)n1`, the result was inactive.

As for `CC(COc1ccc(Oc2ccccc2)cc1)Oc1ccccn1` (centres undefined), the outcome was inactive.

As to `CSc1nnc(C(C)(C)C)c(=O)n1N`, the result was inactive.

For the compound `CC(C)N(C(=O)SCC(Cl)=C(Cl)Cl)C(C)C`, the outcome was inactive.

As for `CNc1cnn(-c2cccc(C(F)(F)F)c2)c(=O)c1Cl`, the result was inactive.

Take `CCCCOC(=O)[C@@H](C)Oc1ccc(Oc2ccc(C#N)cc2F)cc1`: the AC50 is 93.9 µM (active).
